Compound activity as filed in PubChem.
Rows were chosen to be rich in hits. Some 21% of all compounds tested hit in one or more screens of this group.
Shiga inhibitor: inhibitors of Shiga toxin in Vero cells. Vero cells, Shiga toxin protein synthesis inhibition reporter. hit rate 9.2% among 290,000. inhibition, % at 38.7 µM. AID 2315; in the data active = inhibition mostly above about 28%, no sharp cut-off; inactive = mostly below about 43%
AMA1-RON2 inh: disrupts binding of P. falciparum AMA1 to RON2 | hit rate 0.2% among 360,000 | Potency, µM (doses to about 58.2 µM), usual class: inhibitors | AID 720542 | AlphaScreen AMA1-biotinylated RON2 peptide binding; also: nearly all actives have a fitted effect of over 45% in size
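AMA1 (3D7) with his tag at 25 nM final met compounds first, then biotinylated RON2 peptide at 25 nM; detection used donor plus acceptor beads, 10 µg/mL apiece, read by AlphaScreen after 30 min at room temperature.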
Pf growth 96h: inhibits malaria parasite growth, 96 h | P. falciparum luciferase reporter growth, 96 h | Potency, µM (highest dose often 28.7 µM), actives largely listed as inhibitors | hit rate 6.9% among 320,000
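Two-generation exposure (96 h) targets delayed-death phenotype. Reporter parasites carrying integrated firefly luciferase, in red cells at 2% hematocrit and 0.05% parasitemia final, kept at 37 C, 5% CO2; luminescence loss indicates inhibition.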
HCV inh: HCV inhibition. Huh7.5.1 HCVcc-Cre infection, luciferase reporter, 44 h. Potency, µM (top dose mostly 41.8 µM), most hits filed as inhibitors. hit rate 3.4% among 340,000. AID 651820
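Cells (1,000/well) were plated 4 h before compound, then infected with HCVcc-Cre virus (~0.5 moi). After 44 h further culture, infection was read as luciferase luminescence following a 15 min substrate incubation at room temperature.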
CHX counter: counter-screen hit for Shiga toxin inhibitors, cycloheximide; cell reporter, cycloheximide protein synthesis inhibition counterscreen; hit rate 12% among 300,000; max response, %; in the data active = max response mostly above about 13%, no sharp cut-off; inactive = mostly below about 14%; also: read at 38.3 µM for the half of the compounds with a filed dose
Pf growth 48h: inhibits P. falciparum growth in the first generation, 48 h. hit rate 5.9% among 310,000. P. falciparum luciferase growth in erythrocytes, 48 h. AID 504832. Potency, µM (doses to about 28.7 µM), actives largely listed as inhibitors
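Luminescence readout; reporter = integrated firefly luciferase in P. falciparum. RBC culture at 2% hematocrit, 0.1% parasitemia final, 37 C/5% CO2; decreased signal taken as growth inhibition.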
Large screens that a line does not name were inactive. Unless noted, calls follow the shape of the dose curve; as a rule, active = well fitted curve in the direction sought with a large enough effect; inconclusive = small, poorly fitted or top-dose-only effect, or another doubt; inactive = no such curve, though single readings can be large; an effect the other way counts as inactive or inconclusive.

CC(C)(C)OC(=O)C(C1NC(C(=O)O)C(C)(C)S1)N1C(=O)c2ccccc2C1=O (centres undefined)	none (no result: Shiga inhibitor, Pf growth 96h, CHX counter, Pf growth 48h)
CC(=O)NC12CC3CC(C1)CC(C(=O)Nc1cccc(S(=O)(=O)N4CCCCCC4)c1)(C3)C2	none (no result: Shiga inhibitor, Pf growth 96h, CHX counter, Pf growth 48h)
CC(C)c1ccc(/C=C(\NC(=O)c2ccccc2)C(=O)NCCCN2CCOCC2)cc1	none
COc1ccc(C(=O)CC(=O)C(=O)Nc2cccc(F)c2)cc1	Shiga inhibitor 50, Pf growth 96h inconclusive, CHX counter 19 (no result: Pf growth 48h)
CC1(C)C(=O)OC(c2cccc([N+](=O)[O-])c2)C2(CCCCC2)C1=O (centres undefined)	Pf growth 48h inconclusive
C=CCn1c(Cc2ccccc2)n[nH]c1=S	none
Cc1cccc(C)c1NC(=O)C(C1CC1)n1c(-c2ccc(-c3ccccc3)cc2)nc2ccccc21 (centres undefined)	none (no result: Shiga inhibitor, Pf growth 96h, HCV inh, CHX counter, Pf growth 48h)
CCN(CC)CCNC(=S)Nc1ccc2nc(N3CCN(C)CC3)cc(C)c2c1	HCV inh inconclusive, Pf growth 48h 10µM
Cc1cccc(C(=O)Oc2cccc3c(O)cccc23)c1	Pf growth 96h inconclusive, Pf growth 48h inconclusive
CCC1CCCCN1C(=O)c1ccc(OC2CCN(C(=O)CCOC)CC2)cc1 (centres undefined)	CHX counter 16
CCCn1c(C)cc(C(=O)CSc2nc3nc(C)cc(C)n3n2)c1C	Pf growth 96h 9.28µM, HCV inh inconclusive, Pf growth 48h inconclusive
O=C(CSCSCC(=O)Nc1ccc2c(c1)OCO2)Nc1ccc2c(c1)OCO2	Pf growth 48h inconclusive
Cc1ccccc1N1CCN(S(=O)(=O)Cc2ccccc2)CC1	Pf growth 96h inconclusive, HCV inh inconclusive
Cc1ccc2[nH]c3c(N4CCCCCC4)ncnc3c2c1	Shiga inhibitor 65, Pf growth 96h inconclusive, HCV inh 3.2µM, CHX counter 18, Pf growth 48h 2.6µM (no result: AMA1-RON2 inh)
Clc1ccccc1OCCn1nnc2ccccc21	Shiga inhibitor 63, CHX counter 45
CCOC(=O)c1[nH]c2ccc(Br)cc2c1NC(=O)CCN1CCOCC1	Pf growth 96h inconclusive
CCn1c(CN2CCN(Cc3ccc(C)cc3)C(CCO)C2)nc2ccccc21 (centres undefined)	Pf growth 96h inconclusive
CCCCN(CC)CCCNC(=S)Nc1ccc2nc(N3CCN(C)CC3)cc(C)c2c1	Pf growth 48h inconclusive
Cc1cc(C)cc(OCCn2nnc3ccccc32)c1	Shiga inhibitor 58, Pf growth 96h inconclusive, CHX counter 47
CCn1c(SCC(=O)Nc2ccc3c(c2)OCO3)nc2c1c(=O)n(C)c(=O)n2C	Pf growth 96h inconclusive
COC(=O)C1=C(c2ccc(OCc3ccccc3)cc2)C[C@@H]2CC[C@H]1N2C(=O)NCc1ccc(OC)cc1	none (no result: Shiga inhibitor, Pf growth 96h, HCV inh, CHX counter, Pf growth 48h)
CCOC(=O)c1ccc(N2CCOCC2)c(NC(=O)c2c(-c3ccccc3)noc2C)c1	Pf growth 96h inconclusive, HCV inh inconclusive, Pf growth 48h 13.1µM
OC(CNC1CCCc2ccccc21)COc1c(Cl)cccc1Cl (centres undefined)	Pf growth 96h 3.29µM, HCV inh inconclusive, Pf growth 48h 1.85µM
CCOC(=O)N1CCN(C(=O)c2ccc(Oc3ccc([N+](=O)[O-])cc3)cc2)CC1	HCV inh inconclusive, Pf growth 48h inconclusive
COc1ccc(C(=O)CCC(=O)Nc2cccc(Cl)c2)cc1	Pf growth 96h inconclusive
CCN(CC)c1ccc(NC(=O)c2cccc(C)c2)cc1S(=O)(=O)Nc1ccccc1OC	Pf growth 96h 2.9µM, Pf growth 48h 7.4µM
CCc1cc2c(=O)c(-c3nc(C)cs3)c(CCCC(=O)O)oc2cc1O	Pf growth 96h 9.28µM
CC(C)c1cc(C(=O)Nc2cc(Cl)ccc2O)no1	Shiga inhibitor 143, Pf growth 96h inconclusive, HCV inh 10µM, CHX counter 68, Pf growth 48h inconclusive
CCN(CC)c1ccc(NC(=O)COc2ccc(C#N)cc2)cc1S(=O)(=O)Nc1ccc(OC)cc1	Pf growth 96h 10µM, HCV inh inconclusive, Pf growth 48h inconclusive
Nc1nc2ccc(Cl)cc2[nH]1	none (no result: Shiga inhibitor, Pf growth 96h, CHX counter, Pf growth 48h)
CCCC[C@H](NC(=O)[C@H](CC(C)C)NC(=O)CNC(=O)[C@@H](NC(=O)[C@H](Cc1ccccc1)NC(=O)[C@H](CO)NC(=O)[C@@H](N)CC(=O)O)C(C)C)C(N)=O	none (no result: AMA1-RON2 inh, Pf growth 96h, HCV inh, Pf growth 48h)
COc1cc(OC)cc(C(=O)NNC(=O)C(CCC(N)=O)NS(=O)(=O)c2ccc(Cl)cc2)c1 (centres undefined)	none (no result: Shiga inhibitor, Pf growth 96h, CHX counter, Pf growth 48h)
CNC(=S)Nc1cc(C)ccc1OC(F)F	Pf growth 96h inconclusive
COc1cccc(CNC(=O)CCC2CCCN(c3cc(C)nc(N4CCCC4)n3)C2)c1 (centres undefined)	Pf growth 96h 11.7µM, Pf growth 48h inconclusive
O=S(=O)(c1ccc2c(c1)C(=NO)c1cc(S(=O)(=O)N3CCCCC3)ccc1-2)N1CCCCC1	Pf growth 96h inconclusive, HCV inh 5µM, Pf growth 48h 8.3µM
COc1ccc(CNC(=O)C2CCCN(S(=O)(=O)c3ccc(-n4cnnn4)cc3)C2)cc1 (centres undefined)	none
O=C(O)CN1C(c2ccccc2)=Nc2ccc(Br)cc2C1c1ccccc1 (centres undefined)	none
Cc1ccc(NC(=O)c2nc[nH]c2C(=O)NCCCCCNC(=O)OC(C)(C)C)cc1	Pf growth 96h inconclusive, HCV inh inconclusive, Pf growth 48h 3.29µM (no result: Shiga inhibitor, CHX counter)
COc1cccc2c1OCC(C(=O)OCc1cccnc1)=C2	CHX counter 15
Cc1ccc(C(=O)N(CCCN(C)C)c2nc3ccc(Cl)cc3s2)cc1C	AMA1-RON2 inh inconclusive, Pf growth 96h inconclusive, HCV inh inconclusive, Pf growth 48h 12µM
O=C(COC(=O)c1cnccn1)c1ccc(OC(=O)c2ccccc2)cc1	none
Cc1c(NC(=O)C2CCCN2S(=O)(=O)c2cccc3nsnc23)cccc1C(=O)O (centres undefined)	Pf growth 96h 9.28µM (no result: Pf growth 48h)
CC(=O)N1c2ccc(S(=O)(=O)N3CCCC3C(=O)Nc3cccc(F)c3)cc2CC1C (centres undefined)	Pf growth 96h inconclusive, Pf growth 48h inconclusive
c1cncc(-c2nc(NCC3CCCO3)c3ccccc3n2)c1 (centres undefined)	Pf growth 96h inconclusive, HCV inh inconclusive, Pf growth 48h inconclusive
CCOc1ccccc1OCCCC(=O)Nc1sccc1C(N)=O	Pf growth 96h inconclusive, HCV inh inconclusive, Pf growth 48h 12µM
CCOC(=O)C1(Cc2ccc(Cl)cc2)CCN(C(=O)c2sc(C)nc2C)CC1	Pf growth 96h inconclusive, HCV inh 11µM, Pf growth 48h inconclusive
CC1CCC(C(C)C)C(OC(=O)CSc2nc(N)cc(=O)[nH]2)C1 (centres undefined)	HCV inh inconclusive
O=C(Nc1sc2c(c1C(=O)NCc1ccco1)CCCC2)c1ccc2c(c1)OCO2	Shiga inhibitor 89, HCV inh inconclusive, CHX counter 44, Pf growth 48h inconclusive
